Bioassay records: PubChem BioAssay, Buhrlage Lab, Dana-Farber Cancer Institute and Novartis Institutes for BioMedical Research (Cambridge, Mass)
Rows were chosen to be rich in hits. Some 12% of all compounds tested hit in one or more screens of this group.
OTUD3 block = inhibitors of human OTUD3 deubiquitinase. OTU domain-containing protein 3 (Homo sapiens), Q5T2D3. purified OTUD3, Ub-rhodamine fluorescence, 2 h. inhibition, % at 25 µM. 0.7% of 47,000 active. AID 1645858, 2021
USP17 inh = inhibitors of human USP17 deubiquitinase; purified USP17, Ub-rhodamine cleavage fluorescence, 3 h; 6.5% of 47,000 active; Ubiquitin carboxyl-terminal hydrolase 17-like protein 5 (Homo sapiens), A8MUK1; inhibition, % at 50 µM
Target sequence (A8MUK1 whole entry, looked up): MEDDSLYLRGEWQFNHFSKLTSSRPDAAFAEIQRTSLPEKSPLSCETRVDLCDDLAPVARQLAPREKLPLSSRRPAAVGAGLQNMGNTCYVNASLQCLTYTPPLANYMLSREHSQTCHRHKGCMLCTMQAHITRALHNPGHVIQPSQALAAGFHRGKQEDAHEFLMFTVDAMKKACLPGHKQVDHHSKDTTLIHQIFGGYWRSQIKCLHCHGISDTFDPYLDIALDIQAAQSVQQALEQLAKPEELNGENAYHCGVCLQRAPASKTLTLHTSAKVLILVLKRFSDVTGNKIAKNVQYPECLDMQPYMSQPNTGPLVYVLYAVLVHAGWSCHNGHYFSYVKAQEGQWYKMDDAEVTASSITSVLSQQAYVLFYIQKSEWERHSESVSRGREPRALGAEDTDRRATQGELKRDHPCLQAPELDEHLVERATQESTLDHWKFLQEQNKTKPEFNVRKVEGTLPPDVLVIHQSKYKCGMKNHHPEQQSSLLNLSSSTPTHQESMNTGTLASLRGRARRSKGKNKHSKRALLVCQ
USP30 inh = inhibitors of human USP30 deubiquitinase; inhibition, % at 25 µM; Ubiquitin carboxyl-terminal hydrolase 30 (Homo sapiens), Q70CQ3; purified USP30, Ub-rhodamine cleavage fluorescence; 5.3% of 47,000 active
USP28 inh = inhibitors of human USP28 deubiquitinase. 3% of 47,000 active. Ubiquitin carboxyl-terminal hydrolase 28 (Homo sapiens), Q96RU2. inhibition, % at 25 µM. purified USP28, Ub-rhodamine cleavage fluorescence, 30 min
Active calls of the source: *; · = no result shown. No stated cut-off is given here; in the data, active means inhibition above about 30%; inactive means the rest.

SMILES	OTUD3 block	USP17 inh	USP30 inh	USP28 inh
Cc1ccc(C2CC(=O)c3cnc(NC(=O)c4ccc(Cl)cc4)nc3C2)cc1 (centres undefined)	7.3	15.7	42.9*	9.9
Cc1ccc2nc(CNc3cccc(Cl)c3)cc(=O)n2c1	-7.8	30.5*	-105.6	-0.5
COc1ccc(NS(=O)(=O)c2ccc(C(=O)Nc3cccc(C(C)=O)c3)cc2)cc1	-8.2	45.7*	3.4	12.2
CCOC(=O)C1C(=O)NC(c2ccccc2)=NC1c1ccc(C(F)(F)F)cc1 (centres undefined)	6.7	20.9	41.0*	13.5
COc1cc2c(cc1OC)-c1cc(Oc3ccccc3C)nc(=O)n1CC2	-12.0	-5.2	-65.1	-11.2
Cc1cc(C)c2nc(N3CCC(C(=O)N4CCc5ccccc5C4)CC3)sc2c1	0.1	-15.2	-10.9	-4.9
O=C(Nc1ccc(Cl)cc1)N1CCCN(Cc2ccccc2)CC1	-4.7	-12.2	-2.7	-1.1
CCN1CCN(c2ccc(NC(=O)COc3cccc(C)c3)cc2)CC1	7.3	19.1	31.6*	11.6
O=C(NCc1cccnc1)c1ccc(Cn2cnc3ccccc3c2=O)o1	15.5	6.6	20.5	22.9
O=C(Nc1ccc(F)cc1F)NC1CCN(c2ccccc2)C1=O (centres undefined)	11.6	72.7*	5.0	45.4*
Cc1ccc(Cn2c(/C=C/c3ccc(F)cc3)nc3ccccc32)cc1	6.5	2.2	14.9	35.1*
O=C(C1CC1)N1C[C@@H]2c3nc(Nc4ccccc4)ncc3CS(=O)(=O)[C@@H]2C1	-0.1	-0.1	15.1	-0.1
CCCN1C(=O)CCc2cc(NC(=O)c3ccccc3)ccc21	10.1	2.2	10.1	27.2
c1ccc(CSc2ccc3nnc(-c4cccnc4)n3n2)nc1	-0.3	-16.8	-0.4	-3.1
COCc1nc(NC2CCc3ccccc32)ncc1C(=O)O (centres undefined)	-10.8	-8.9	-51.6	-1.2
CSc1ccccc1NC(=O)CCCn1nc([N+](=O)[O-])cc1C	5.0	-12.0	8.2	0.1
Cc1nc2cc(NC(=O)C3CN(C(=O)c4cnccn4)C3)ccc2s1	-1.5	-16.1	3.7	53.8*
Cc1ccc(-c2noc(-c3nnc(SCC(=O)NC4CCCC4)n3C)n2)cc1	15.9	53.1*	29.2	10.0
CN1CCc2c(sc3c2C(=O)NC(c2ccccc2[N+](=O)[O-])N3)C1 (centres undefined)	-8.5	-23.6	-68.9	-22.0
Cc1ccc(C)c(NC(=O)Cn2ccc3ccn(C)c3c2=O)c1	0.0	46.1*	-4.1	0.0
O=C(COc1ccccc1-c1nnc(-c2ccccc2)o1)NCc1ccccc1Cl	-0.2	-5.6	-2.8	-1.7
CCCCN1CC(C(=O)Nc2ccc(C(=O)Nc3ccc(Br)c(C)c3)cc2)CC1=O (centres undefined)	-1.5	39.0*	-26.9	-2.4
Cc1cccc(NC(=O)N2CCC3(CC2)COCCN(Cc2cccnc2)C3)c1	3.6	5.0	1.3	11.6
CN(C(=O)CN1CCC(c2nnc(C(F)(F)F)o2)CC1)c1ccccc1	-4.5	-4.9	-11.2	-4.8
Cc1cccc(NC(=O)CN2CCCN(S(=O)(=O)c3ccc(Br)cc3)CC2)c1	-0.2	-4.2	1.1	-4.7
SMILES	OTUD3 block	USP17 inh	USP30 inh	USP28 inh
Cc1ccc(-c2cc(NC(=O)C(C)C)c(=O)n(CC(=O)Nc3cccc(F)c3)n2)cc1	-2.2	-1.5	-13.1	-6.9
Cc1ccc(S(=O)(=O)c2nnn3c2nc(N2CCN(c4cc(C)ccc4C)CC2)c2ccccc23)cc1	10.2	12.0	30.2*	0.8
N#Cc1cc(Cl)ccc1OCC(=O)Nc1ccccc1	9.2	0.5	21.9	26.5
FC(F)(F)c1cccc(CSc2ccc3nnc(-c4ccccn4)n3n2)c1	-2.6	-0.5	32.4*	77.6*
Cc1cc2c(cc1CCc1cc3c(cc1C)OCO3)OCO2	0.1	-0.2	-0.4	-2.1
Nc1ccc(NC(=O)c2cc3c(s2)CCC3)cc1[N+](=O)[O-]	4.5	57.6*	20.6	30.7*
COc1ccc(S(=O)(=O)N2CCCCC2)cc1NC(=O)c1ccc(N2CCCC2=O)cc1	3.4	50.0*	26.9	5.4
CC(C)c1nc2sc3c(N(CCO)CCO)ncnc3c2c2c1COC(C)(C)C2	15.6	9.9	59.6*	19.5
COc1ccc(-c2noc([C@@H]3C[C@H](NC(=O)Nc4cccc(C#N)c4)CN3C)n2)cc1	22.4	24.7	36.5*	21.2
O=C(NCC(=O)N1CCN(Cc2ccccc2)CC1)c1cc2ccccc2[nH]1	-2.3	1.4	0.6	-4.2
COc1cc(-c2c(NC(=O)c3ccc([N+](=O)[O-])cc3)n(C)c3ccccc3c2=O)cc(OC)c1OC	14.3	21.8	30.8*	11.6
Cc1cc(=O)n(CC(=O)NCc2ccccc2F)c2c1c(C)nn2-c1ccccc1	12.4	61.9*	33.1*	16.3
COc1cccc(-c2ccc3nc(C4CCN(C(=O)N(C)C)CC4)nn3c2)c1	5.6	5.5	15.5	30.4*
CC1=C[C@H]2N(c3ccc(C)cc31)[C@H](C(=O)C(C)(C)C)[C@@H](C(=O)c1ccccc1)[C@]21C(=O)Nc2ccccc21	-15.7	40.8*	-92.9	-1.7
Cc1ccc(OCc2nc(CC(=O)Nc3cccc(F)c3)cs2)cc1	-5.2	-7.5	-33.1	-8.3
O=C(Cc1ccc(-c2ccccc2)cc1)Nc1ccc(F)cc1	-5.0	-0.4	3.2	-0.5
Cc1ccc(NC(=O)N2CCN(C3=CC4=NC(C)CN4C=N3)CC2)c(C)c1 (centres undefined)	6.5	17.2	33.9*	15.0
COc1ccc(C(=O)c2cc3c(CO)cnc(C)c3oc2=O)cc1	2.2	-11.7	-6.0	-0.6
CN(CCc1noc(-c2ccccc2Cl)n1)C(=O)c1ccc(C#N)cc1	9.5	18.5	31.0*	12.6
O=C(Nc1nc2ccccc2s1)c1ccc2c(c1)C(=O)N(Cc1cccnc1)C2=O	0.6	58.4*	24.0	-3.3
O=C(CCc1ccc2c(c1)CCO2)Nc1cccnc1	-6.2	-6.2	-0.8	2.8
O=C(NCc1csc2ccccc12)c1ccc(Cl)cc1	-3.4	22.9	45.4*	11.2
COc1ccc(-c2csc(-c3nnn(-c4cc(OC)cc(OC)c4)c3N)n2)cc1	-6.8	-15.0	-29.2	-5.8
Cc1c(C(=O)Nc2ccc(Cl)cc2)nnn1-c1ccc(F)cc1	5.4	25.8	23.0	10.4
O=C(c1ccc(S(=O)(=O)N2CCOCC2)cc1)N1CCN(C2=NS(=O)(=O)c3ccccc32)CC1	0.0	1.2	11.2	3.6
SMILES	OTUD3 block	USP17 inh	USP30 inh	USP28 inh
CCOc1cc2c(cc1OCC)C(c1ccc(Cl)cc1)N(c1ccc(C(=O)O)cc1)C(=O)C2 (centres undefined)	16.5	28.1	31.1*	17.7
Cc1ccc(N2CC(C(=O)NCCc3ccc(Cl)cc3)CC2=O)cc1 (centres undefined)	-6.7	40.5*	4.4	-4.9
COc1cc([N+](=O)[O-])ccc1NC(=O)COC(=O)Cc1c[nH]c2ccccc12	-6.9	-7.3	-15.5	-10.0
COc1ccc(S(=O)(=O)Nc2c(C)c(C)cc3c2nc(C)n3Cc2cccc(C)c2)cc1	10.9	18.2	32.6*	6.1
CCCCCc1cc(O)c2c(ccc3c(O)c4c(cc32)C(C)(C)c2cc(O)cc(O)c2C4=O)c1	3.9	31.2*	-16.6	9.7
Nc1c(-c2ccc(Cl)cc2)cnc2cc(-c3ccc(Cl)c(Cl)c3)nn12	0.1	41.2*	59.6*	24.4
